“And” between values parts separate entries of the source, which are not always exact repeats. Identical values can stand only once. The campaign covered roughly 4,300 compounds. About 60 (1%) were called active.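 How the source made its calls: active means inhibition of labelled peptide binding to the formyl peptide receptor of at least 65%; inactive means the rest.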 The full list was thinned out, with actives kept by preference.
Molecular target: fMet-Leu-Phe receptor (Homo sapiens) (UniProt P21462)
Test: FPR binders displacing fluorescent formyl peptide, primary screen, U937-FPR cells, fMLFK-FITC, flow cytometry (AID 362);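 on inhibition: plate controls were buffer control wells for no effect and unlabeled fMLFF blocking peptide for full effect; higher means less cell fluorescence so more probe displaced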
Details: fMLFK-FITC displacement; stronger effect = higher value, concentration not given here

Chain of fMet-Leu-Phe receptor (Homo sapiens) (P21462 whole entry, looked up): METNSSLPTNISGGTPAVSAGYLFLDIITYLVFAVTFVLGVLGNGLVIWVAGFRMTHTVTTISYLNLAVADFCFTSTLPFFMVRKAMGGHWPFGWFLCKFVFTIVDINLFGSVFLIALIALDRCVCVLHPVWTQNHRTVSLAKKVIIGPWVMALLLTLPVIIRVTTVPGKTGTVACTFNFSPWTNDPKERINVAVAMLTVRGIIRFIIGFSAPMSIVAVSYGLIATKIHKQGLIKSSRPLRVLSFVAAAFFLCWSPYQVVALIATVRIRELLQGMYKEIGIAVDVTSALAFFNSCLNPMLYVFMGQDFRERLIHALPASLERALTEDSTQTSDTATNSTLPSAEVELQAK

inhibition, inactive:
Cc1ccc(-n2c3c(c(=O)[nH]c2=O)C(NC(=O)c2ccccc2C)(C(F)(F)F)C(=O)N3)cc1 (stereo not given) 10.6%
CCCCNC(=O)C1CCN(S(=O)(=O)N(CC(C)C)CC(C)C)CC1
CCOc1cc(C2C3=C(CC(C)(C)CC3=O)OC3=C2C(=O)CC(C)(C)C3)ccc1OC(=O)c1cccc(C)c1
CCOC(=O)C1=C(C)C2C3C(=O)N(c4cccc5ccccc45)C(=O)C3C1(C)C1C(=O)N(c3cccc4ccccc34)C(=O)C21 (stereo not given) 13.4%
CC1(C)CC(=O)C(C(c2ccco2)C2C(=O)CC(C)(C)CC2=O)C(=O)C1 30.9%
CN(C)c1ccc(C(c2cc(C(C)(C)C)c(O)c(C(C)(C)C)c2)N2CCOCC2)cc1 (stereo not given) 29.2%
CCOc1ccc2c(c1)C(C)=CC(C)(C)N2C(=O)C(C)N1C(=O)c2ccccc2C1=O (stereo not given)
CCOc1ccc(C2C(C#N)=C(N)OC3=C2C(=O)CC(C)(C)C3)cc1 (stereo not given) 15.2%
CC(C)(C)c1cc(NS(=O)(=O)c2ccccc2[N+](=O)[O-])cc(C(C)(C)C)c1O 9.2%
CCCCNC(=O)c1cn(CC(C)C)c(=O)c2c1c1ccccc1n2C
CCCOC(=O)c1c(NC(=O)C2CCCCC2C(=O)O)sc(C)c1C (stereo not given) 35.7%
COc1c(O)ccc(C2Nc3ccc4ccccc4c3C3=C2C(=O)CC(C)(C)C3)c1[N+](=O)[O-] (stereo not given) 15.3%
CC(C)C(C(=O)Nc1nccs1)N1C(=O)c2ccccc2C1=O (stereo not given) 17.3%
CCCCOc1cc(OCCCC)c2c3c(c(=O)oc2c1)CCCC3
CC1=CC(C)C2(COC(=O)Nc3ccccc3)COC(c3cccnc3)C1C2C (stereo not given)
O=C(C1CCC(CNS(=O)(=O)c2ccc(Br)s2)CC1)N1CCC(Cc2ccccc2)CC1 (stereo not given)
CCCOc1cc(OCCC)c2c3c(c(=O)oc2c1)CCCC3 7.1%
COc1ccc(C(=O)NCC2(c3ccc(OC)c(OC)c3)CCCC2)cc1
CCOC(=O)C1CCC(CN(Cc2cccc(Br)c2)S(=O)(=O)c2cccc(C(F)(F)F)c2)CC1 (stereo not given)
CCOC(=O)c1c(NC(=O)C2C3C=CC(CC3)C2C(=O)O)sc2c1CCCC2 (stereo not given) 4.5%
COc1ccc(C2NC(=O)NC(C)=C2C(=O)OC2CCCCCC2)cc1 (stereo not given)
Cc1ccccc1C(=O)NC1(C(F)(F)F)C(=O)Nc2c1c(=O)[nH]c(=O)n2-c1ccc(F)cc1 (stereo not given) 12.2%
CCSCCOC(=O)C1=C(C)NC2=C(C(=O)C(C(=O)OC)C(C)C2)C1c1c(F)cccc1Cl (stereo not given)
CCCN(CCC)Cc1c(O)ccc2c(=O)c(Oc3cc(C)cc(C)c3)c(C(F)(F)F)oc12 17.9%
CCCCN(C)Cc1c(O)ccc2c3c(c(=O)oc12)CCC3 9.8%
CCCCN(C)Cc1c(O)ccc2c(=O)c(-c3ccccc3OC)c(C(F)(F)F)oc12 3.4%
O=C(O)C1C2C=CC(C2)C1C(=O)NCC1CCCO1 (stereo not given) 2.4%
CC1=C(C)CS(=Nc2ccccc2[N+](=O)[O-])N(S(=O)(=O)c2ccccc2)C1 (stereo not given)
O=c1c(Oc2ccccc2)c(C(F)(F)F)oc2cc(O)ccc12 46.2%
CC1(C)CC(=O)C2=C(C1)Nc1[nH]n(-c3ccccc3)c(=O)c1C2c1ccccc1F (stereo not given) 55.8%
COc1ccc(CNC(=O)CCCCCn2c(SCC(=O)NCC3CCCO3)nc3cc4c(cc3c2=O)OCO4)cc1 (stereo not given) 2.8%
CCOc1ccc(C2C(C(=O)OCCOC(C)C)=C(C)NC3=C2C(=O)C(C(=O)OC)C(C)C3)cc1 (stereo not given) 39.6%

inhibition, active:
CC(C)C1Nc2c(C(=O)O)cccc2C(Nc2ccccc2C(=O)O)C1(C)C (stereo not given) 65.1% and 89.9%
CCOc1cc(C(C2=C(O)CC(C)(C)CC2=O)C2=C(O)CC(C)(C)CC2=O)ccc1OC(=O)c1cccc(OC)c1 80.2%
COc1ccc(OC)c(C2/C(=C(\O)c3ccc(F)cc3)C(=O)C(=O)N2CCCCCC(=O)O)c1 (stereo not given) 84.5%
COC(=O)c1c(-c2ccc(F)cc2)csc1NC(=O)C1CCCCC1C(=O)O (stereo not given) 72.4%
CC(C)C(C(=O)O)n1c(O)c(C2=c3cc(Br)ccc3=NC2=O)sc1=S (stereo not given) 95.3%
CC1(C)CC(=O)C2=C(C1)Nc1[nH]n(-c3ccccc3)c(=O)c1C2c1ccccc1Cl (stereo not given) 70.6%
CCCc1cc2c(=O)c(-c3ccc(C(=O)OCC)o3)c(C(=O)OCC)oc2cc1OC(C)=O 96%
O=C(CSc1nc(-c2ccccc2)nc2c1CCCC2)N1CCCCC1 86.8%

Reference: PubChem BioAssay AID362 (NMMLSC, 2006)
